Where “and” joins values, the source holds several entries; their conditions need not be identical. Equal values may be shown once. Records with an inconclusive call do not appear. The source holds several records for some structures; these can differ, active in one and inactive in another. Calls of active or inactive are those of the source. Unless noted, the call rests on the fitted dose curve; in most records, active means well fitted curve in the direction sought with a large enough effect in the repeat runs; inconclusive means weak or mixed curves; inactive means no such curve, though single readings can be large; an effect the other way counts as inactive or inconclusive.

For 18 compounds, Potency results are on record in PubChem BioAssay (Tox21).

Test [1] concerns the target Luciferin 4-monooxygenase (Photinus pyralis) (UniProt P08659). Put plainly: qHTS assay to identify small molecule inhibitors of firefly luciferase (AID 1224835). Further: nearly all actives have a fitted effect of over 25% in size. Further: potency means the concentration at half of the fitted maximal effect. The method in brief:
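Biochemical qHTS: compounds run as interplate titrations against purified firefly enzyme, with D-luciferin and ATP each at its KM concentration. Light output recorded by CCD imaging.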
On the technique in general: qHTS replaces the single test concentration by a dilution series.

A short description of test [2]: qHTS assay to identify small molecule agonists of the constitutive androstane receptor (CAR) signaling pathway - cell viability counter screen (AID 1224836). Further: nearly all actives have a fitted effect of over 45% in size. Further: potency means the concentration at half of the fitted maximal effect. The method, boiled down:
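HepG2-CYP2B6-hCAR, 2500 cells/well, 4 h pre-incubation; cpd 15 conc + PK11195 0.75 uM final; 23 h, 37 C/5% CO2; CellTiter-Fluor, fluorescence.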

A short description of test [3]: qHTS assay to identify small molecule antagonists of the constitutive androstane receptor (CAR) signaling pathway - cell viability counter screen (AID 1224837). Further: nearly all actives have a fitted effect of over 45% in size. Further: potency means the concentration at half of the fitted maximal effect. The method, boiled down: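 Multiplexed cytotoxicity read-out for the CAR antagonist screen: double-stable HepG2-CYP2B6-hCAR cells co-treated with 50 nM CITCO (final) and compound over 15 concentrations, incubated 23 hr, then assessed by CellTiter-Fluor fluorescence.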

Test [4] has as its target Nuclear receptor subfamily 1 group I member 3 (Homo sapiens) (UniProt Q14994). The experiment in a line: qHTS assay to identify small molecule agonists of the constitutive androstane receptor (CAR) signaling pathway (AID 1224839). Further: nearly all actives have a fitted effect of over 15% in size. Further: potency means the concentration at half of the fitted maximal effect. The method, boiled down: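 HepG2-CYP2B6-hCAR cells, 2500/well, 4 h pre-incubation; compounds 15 conc.; PK11195 0.75 uM final; 24 h, 37 C/5% CO2; ONE-Glo luciferase read.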

A short description of test [5]: qHTS assay to identify small molecule antagonists of the estrogen related receptor signaling pathway with the pleiotropic PPARgamma coactivator (PGC) from Tox21 10K library - cell viability counter screen (AID 1224840; active means well fitted cell-killing curve with a large enough effect in the repeat runs, not every such curve was filed as active; further: nearly all actives have a fitted effect of over 40% in size; further: potency means the concentration at half of the fitted maximal effect). The method, boiled down: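 Step one, plate 2,000 PGC/ERR cells per well; step two, incubate 6 h at 37 C/5% CO2; step three, pin-transfer compounds; step four, incubate 17.5 h; step five, add CellTiter-Fluor and read fluorescence after 30 min.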

Test [6] in a line: qHTS assay to identify small molecule antagonists of the estrogen related receptor signaling pathway with the pleiotropic PPARgamma coactivator (PGC) from Tox21 10K library (AID 1224841; call rule not given here; further: series mostly up to about 92 µM; actives are mostly falling curves and most rising ones were filed inactive; nearly all actives have a fitted effect of over 50% in size). The method in brief: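 Antagonism in this quantitative HTS is taken from loss of luciferase signal in PGC/ERR cells. Cells (2,000/well) are treated with compounds in DMSO after a 6 h settling period and read by One-Glo luminescence after 18 h.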

Test [7] in a line: qHTS assay to identify small molecule agonists of the estrogen related receptor signaling pathway with the pleiotropic PPARgamma coactivator (PGC) from Tox21 10K library (AID 1224842). Further: nearly all actives have a fitted effect of over 15% in size. The method in brief: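 PGC/ERR reporter cell line, 2,000 cells per well, incubated 6 h at 37 C before 23 nL compound in DMSO was added. After 18 h at 37 C, One-Glo luminescence read following 30 min at room temperature.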

Test [8] deals with Thyrotropin receptor (Homo sapiens) (UniProt P16473). Put plainly: qHTS assay to identify small molecule agonists of the thyroid stimulating hormone receptor (TSHR) signaling pathway (AID 1224843; calls by dose curve; further: nearly all actives have a fitted effect of over 45% in size; further: potency means the concentration at half of the fitted maximal effect). The method, boiled down: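 TSHR-HEK293 cells in agonist mode, 30 min room-temperature step, then cAMP measured by competitive HTRF (cAMP-d2 with anti-cAMP cryptate) after 1 h at room temperature. Tested at 15 concentrations in triplicate.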

Test [9] is described as follows: qHTS assay to identify small molecule agonists of the hypoxia (HIF-1) signaling pathway - cell viability counter screen (AID 1224844; calls by dose curve; further: nearly all actives have a fitted effect of over 50% in size; further: potency means the concentration at half of the fitted maximal effect). The method in brief:
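Tox21 10K compounds were added to HRE-bla ME-180 cells (0.5% dialyzed FBS) and incubated 17 hrs at 37C; ATP-based CellTiter-Glo luminescence then reported cell viability in the same wells.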

Test [10] concerns the target Nuclear receptor subfamily 1 group I member 3 (Homo sapiens) (UniProt Q14994). The experiment in a line: qHTS assay to identify small molecule antagonists of the constitutive androstane receptor (CAR) signaling pathway (AID 1224838). Further: nearly all actives have a fitted effect of over 40% in size. Further: potency means the concentration at half of the fitted maximal effect. The method, boiled down:
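Compounds were titrated across 15 concentrations onto HepG2 cells double-stably expressing hCAR and a CYP2B6-2.2kb reporter, together with 50 nM CITCO (final). After 24 h at 37 C, luciferase activity was measured by luminescence.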

Chain of Thyrotropin receptor (Homo sapiens) (P16473 whole entry, looked up): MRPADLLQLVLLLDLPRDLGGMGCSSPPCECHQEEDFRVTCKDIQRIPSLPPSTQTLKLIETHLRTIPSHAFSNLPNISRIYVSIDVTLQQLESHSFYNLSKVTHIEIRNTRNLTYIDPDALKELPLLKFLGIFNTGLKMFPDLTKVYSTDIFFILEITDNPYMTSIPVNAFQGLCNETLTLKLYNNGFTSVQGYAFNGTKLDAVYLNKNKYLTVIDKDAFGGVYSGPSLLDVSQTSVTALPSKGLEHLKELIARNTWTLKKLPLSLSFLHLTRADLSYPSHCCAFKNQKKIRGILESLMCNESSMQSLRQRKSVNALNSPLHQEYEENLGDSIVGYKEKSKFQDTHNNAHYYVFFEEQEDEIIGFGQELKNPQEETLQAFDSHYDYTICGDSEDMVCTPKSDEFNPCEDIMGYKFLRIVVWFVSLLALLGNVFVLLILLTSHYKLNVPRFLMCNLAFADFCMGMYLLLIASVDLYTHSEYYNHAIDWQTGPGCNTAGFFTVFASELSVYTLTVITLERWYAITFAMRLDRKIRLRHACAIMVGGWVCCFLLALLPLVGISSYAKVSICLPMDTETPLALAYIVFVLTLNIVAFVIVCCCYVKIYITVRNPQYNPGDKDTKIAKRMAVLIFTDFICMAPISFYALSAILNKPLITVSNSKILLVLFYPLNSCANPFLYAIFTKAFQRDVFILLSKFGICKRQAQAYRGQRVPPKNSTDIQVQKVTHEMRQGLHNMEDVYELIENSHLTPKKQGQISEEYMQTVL
Chain of Nuclear receptor subfamily 1 group I member 3 (Homo sapiens) (Q14994 whole entry, looked up): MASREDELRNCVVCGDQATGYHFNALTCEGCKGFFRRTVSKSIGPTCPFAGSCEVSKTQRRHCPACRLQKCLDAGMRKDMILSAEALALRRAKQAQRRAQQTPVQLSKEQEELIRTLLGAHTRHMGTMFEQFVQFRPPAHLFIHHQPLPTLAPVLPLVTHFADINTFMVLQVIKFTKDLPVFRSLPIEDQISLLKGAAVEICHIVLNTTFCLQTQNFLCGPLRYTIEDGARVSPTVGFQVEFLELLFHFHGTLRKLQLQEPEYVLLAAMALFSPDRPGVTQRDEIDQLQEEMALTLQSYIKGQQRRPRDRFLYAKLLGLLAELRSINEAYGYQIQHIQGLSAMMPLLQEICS
Chain of Luciferin 4-monooxygenase (Photinus pyralis) (P08659 whole entry, looked up): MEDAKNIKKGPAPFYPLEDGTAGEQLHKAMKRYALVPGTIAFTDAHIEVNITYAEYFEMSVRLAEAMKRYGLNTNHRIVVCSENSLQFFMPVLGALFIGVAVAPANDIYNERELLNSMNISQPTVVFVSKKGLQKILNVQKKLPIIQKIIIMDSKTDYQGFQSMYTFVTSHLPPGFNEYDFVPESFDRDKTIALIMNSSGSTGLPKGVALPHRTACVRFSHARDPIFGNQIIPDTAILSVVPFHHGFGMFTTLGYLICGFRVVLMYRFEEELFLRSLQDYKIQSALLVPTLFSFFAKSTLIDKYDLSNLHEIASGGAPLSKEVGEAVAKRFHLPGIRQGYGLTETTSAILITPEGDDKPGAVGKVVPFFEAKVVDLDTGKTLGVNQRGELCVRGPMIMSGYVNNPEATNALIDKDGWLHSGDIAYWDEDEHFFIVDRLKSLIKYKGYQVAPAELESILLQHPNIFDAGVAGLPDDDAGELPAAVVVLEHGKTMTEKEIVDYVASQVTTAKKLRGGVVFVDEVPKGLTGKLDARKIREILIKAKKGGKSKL

Take `C#CC(C)(CC)OC(=O)c1ccccc1C(=O)O` (centres undefined): the Potency result in test [1], in [2], in [3], in test [4], in test [5] and in test [6] was “inactive” in each case. Moreover, the Potency result in test [7], in test [8] and in test [9] was “inactive” each time.

Consider `CC(=O)N[C@@H](CS)C(=O)O`, for which the Potency entry in test [1], in [2], in test [3], in test [10], in [4] and in test [5] was “inactive” throughout. Also, the Potency entry in test [8] and in test [9] was “inactive” throughout.

Consider `Cc1ccnc2c1NC(=O)c1cccnc1N2C1CC1`, for which the Potency result in test [1], in test [2], in [3], in test [10], in [4] and in test [5] was “inactive” each time. For the same compound, the Potency entry in test [8] and in test [9] was “inactive” throughout.

Take `C[N+]1([O-])CCOCC1`: the Potency entry in [1], in test [2], in test [3], in test [4], in test [5] and in [6] was “inactive” throughout. Moreover, the Potency result in test [7], in test [8] and in test [9] was “inactive” each time.

`CCc1cc(C(C)(C)C)c(O)c(C(C)(C)C)c1`: the Potency result in test [1], in test [2], in test [3], in test [10], in test [5] and in test [8] was “inactive” throughout. Moreover, the Potency result in test [9] is “inactive”. In [4], the Potency entry is “inactive and 12.2 µM (active)”.

`CC[C@H]1CN2CCc3cc(OC)c(OC)cc3[C@@H]2C[C@@H]1C[C@H]1NCCc2cc(OC)c(OC)cc21`: the Potency entry in test [1], in [4] and in test [9] was “inactive” in each case. Besides, the Potency in test [2] was 24.4 nM (active) and 150 nM (active); in test [3] it was 27.4 nM (active) and 133 nM (active); in test [10], 54.6 nM (active) and 237 nM (active); in test [5], 24.4 nM (active) and 168 nM (active).

Take `CC(C)(C)NCC(O)COc1ccccc1OCC1CCCO1` (centres undefined): the Potency result in test [1], in test [2], in test [3], in test [4], in [5] and in test [6] was “inactive” each time. The Potency result in test [7], in test [8] and in [9] was “inactive” throughout.

On to `c1ccc2n[nH]nc2c1`, for which the Potency result in [1], in test [2], in test [3], in test [10], in test [4] and in test [5] was “inactive” each time. For the same compound, the Potency result in test [8] and in test [9] was “inactive” in each case.

As for `OCC(CO)N[C@H]1C[C@](O)(CO)[C@@H](O)[C@H](O)[C@H]1O`, the Potency entry in test [1], in test [2], in [3], in [4], in test [5] and in [6] was “inactive” each time. Further, the Potency entry in test [7], in [8] and in test [9] was “inactive” each time.

`CCCCC/C=C/CC1CC(=O)OC1=O` (centres undefined): the Potency result in [1], in test [2], in [3], in test [4], in [5] and in [6] was “inactive” throughout. Further, the Potency result in test [7], in test [8] and in test [9] was “inactive” throughout.

For `O=C1NCC2(CCN(CCc3ccccc3)CC2)O1`, the Potency entry in test [1], in test [2], in test [3], in test [10], in test [4] and in test [5] was “inactive” throughout. Also, the Potency result in [8] and in test [9] was “inactive” throughout.

On to `COc1ccc(COC(C)=O)cc1`, for which the Potency result in test [1], in test [2], in test [3], in [4], in test [5] and in test [6] was “inactive” throughout. The Potency entry in test [7], in test [8] and in test [9] was “inactive” each time.

Take `CCn1cc(C(=O)O)c(=O)c2cc(F)c(N3CCNC(C)C3)c(F)c21` (centres undefined): the Potency result in test [1], in test [2], in [3], in [4], in test [5] and in test [6] was “inactive” in each case. For the same compound, the Potency result in test [7], in [8] and in test [9] was “inactive” throughout.

With `CCCNC(C)C(=O)Nc1ccccc1C` (centres undefined), the Potency entry in test [1], in test [2], in [3], in [10], in test [4] and in [5] was “inactive” throughout. Moreover, the Potency result in test [8] and in test [9] was “inactive” in each case.

As for `Oc1c(Cl)cc(Cl)c(Cl)c1Cc1c(O)c(Cl)cc(Cl)c1Cl`, the Potency result in test [1] and in test [4] was “inactive” each time. In addition, the Potency was 7.67 µM (active) in test [2]; 9.44 µM (active) in test [3]; 10.8 µM (active) and 10.9 µM (active) and 9.44 µM (active) in test [10]; 15.3 µM (active) and inactive in [8]; 19.4 µM (active) and 19.5 µM (active) in test [9].

Regarding `CC(=O)OCCOCCOCCOC(C)=O`, the Potency entry in [1], in [2], in test [3], in [10], in test [4] and in test [5] was “inactive” each time. Moreover, the Potency entry in test [9] is “inactive”. Also, the Potency in test [8] is 6.77 µM (active) and inactive.

`C/C=C/c1ccc(OCC)c(O)c1`: the Potency in test [1] was 31.7 µM (active) and 35.6 µM (active). Further, the Potency result in test [2], in [3], in test [10], in test [4], in test [5] and in test [8] was “inactive” each time. Moreover, the Potency result in test [9] was “inactive”.

In the case of `O=C(Cl)c1cccc(C(=O)Cl)c1`, the Potency entry in test [1], in test [2], in test [3], in test [10], in test [4] and in test [5] was “inactive” throughout. In addition, the Potency result in [8] and in test [9] was “inactive” throughout.
